The supplement of paper PMC6555819

The sequences below were run on RARb:RXRa (NR concentration 270 nM, RXRa partner concentration 90 nM) (assay: PBM binding z-score (relative to random genomic background probes); higher = stronger binding; sequences stand for … in GC…GCGATTGACAGCGTAGAATGAAGG).
Procedure, shortened: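 Ligand-free nuclear receptor dimers were bound for 1 h to custom Agilent 4×180K protein-binding microarrays. Detection used antibodies against each partner (one per run). Binding z-scores rest on regression-normalized fluorescence, with random background probes as the reference.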
Work on CGAACGAAGGCATGAGTTGATAGCAAATGCCGAT yielded a PBM binding z-score of -0.545.
Work on AGTCAAAGTTCAACTAGGTAACGTAAGATATGCT yielded a PBM binding z-score of 5.16.
In the case of CCTTCCGGGTCACGAGGTTATAGCACGACGAGCG, the PBM binding z-score is reported as 4.55.
For CCTACTGGGCCCAGGTCATTGATCAGTCAAAGCA, the PBM binding z-score was 1.95.
CTACCAAGGTGAACAAGGTAGTTGATTACTATTC showed a PBM binding z-score of 1.53.
Work on TCTATAAGTTGATTAGGGCAACCGAAACAGCGGA yielded a PBM binding z-score of 1.13.
With CCTAGCAGGCCAATATGGGTCACTCAAGGCTTGA the PBM binding z-score was 1.44.
For GCTCGGAGGCCAAGGTCAGAGCTTTGTCCGTAGA, the PBM binding z-score was 3.45.
Work on GCTATTAGATGAAAGGGCAACCGAATGATTCTCG yielded a PBM binding z-score of 1.94.
CCCACTGGGCCATCAGGTCATTGATATCAACGTT gave a PBM binding z-score of 2.04.
ACAGACAGGTGATGAAGGAAACTCAGGCTATCAT was tested, and the PBM binding z-score was 0.275.
With ACTAGTTGGTCAGCTGAGGTCACGCACAATTCGG the PBM binding z-score was 4.04.
For ATCTCTAGGTAACAAGTTCAGTTAAAGAGAGGAC, the PBM binding z-score was 1.71.
CGTCAAAGTTCAACTAAGGTAACGTAAAGCACGC showed a PBM binding z-score of 5.43.
Work on CCTAGCAGGCCAGGGCCACTCAAGCATTTCGCTT yielded a PBM binding z-score of 0.21.
Sequence CCTACTGGGCCATCAGGTCTTTGATATCAACGTT has a PBM binding z-score of 0.423.
With AGTCAAAGTTCATCTAGGTAACGTCAGATATGCT the PBM binding z-score was 4.96.
For ACTAGCAGGCCAAGGGTCACTCATGATTAGTCCG, the PBM binding z-score was 3.41.
Sequence TCATATAGGTAAAGGTGAAAGTTGAACGATATGA has a PBM binding z-score of 2.25.
TGAATGAGTTTAAAGATCAGGGAACGTGGCGTCG was tested, and the PBM binding z-score was 0.682.
CGTCCACGGTCAATGCTAGGTCAGTGAAAGCATT was tested, and the PBM binding z-score was 3.16.
For CAAACTCGGTCACCGGAAGGTCAAAGTCCGCATG, the PBM binding z-score was 4.61.
With GCGACTGGGGCAAAGCGGGTTACCATAAGGTTGG the PBM binding z-score was 0.922.
With AGAATGAGGTTATACGTAGATCAGGAAAGAAAGT the PBM binding z-score was 1.37.
ATATGTAGGTTAGCTGGGGCCATTCAGACTAGGC showed a PBM binding z-score of 1.21.
For TCTAGCAGGCCAGAGGGTCAATCAAGAGGTACGG, the PBM binding z-score was 2.25.
Sequence ACTTACGGGTCAACGAGGTGATAGCACGCGTATA has a PBM binding z-score of 4.04.
Work on CCTACTGGGCCACGAAAGGTCATTGTTTCAGTGA yielded a PBM binding z-score of 4.06.
ATACCAAGGTGATCGTCAGGTCGTTGATACTAAC showed a PBM binding z-score of 1.12.
Work on CCGCCTAGGTCAGGGCCAGTATAGGAGGAACGTT yielded a PBM binding z-score of 3.43.
Work on ATCTCTAGGTAACGTTCAGTGAAAGATCGATAGA yielded a PBM binding z-score of 0.556.
Work on CATACAGGGTCAGGTAGGCCAGAGTAGGGACGGC yielded a PBM binding z-score of 3.73.
In the case of CATACAGGGTCAGCTAGGCCAGAGTAGGGACGGC, the PBM binding z-score is reported as 4.31.
Sequence ATAACGAGGGCAATGAGTTGATAGCACGGGTGGC has a PBM binding z-score of 2.02.
Work on CTTACAGGGTCAGCTAGGCCAGAGTAGGGACGGC yielded a PBM binding z-score of 4.04.
In the case of TCTTGTAGATCAACAGGAGGTTACGAAAGATCGA, the PBM binding z-score is reported as 0.551.
CCGCCTGGGGCAGAAAGGTTACCATACCATCCGG gave a PBM binding z-score of 1.83.
Sequence ATGGAAAGGTCGACGAGGTGAGTATACACCGTTT has a PBM binding z-score of 3.73.
Sequence TCTTGTAGATCAATAGAGGTTACGAAAGTGCGCT has a PBM binding z-score of 1.24.
For TCTATTAGTTGAAGGGCAACTGACGAGTCCGTTT, the PBM binding z-score was 1.6.
